Each structure is given as a SMILES string.

Format in all cases: functional
The subject of assay [1] is Plasmodium falciparum. The assay can be described thus: GSK_TCMDC: Inhibition of Plasmodium falciparum 3D7 in whole red blood cells, using parasite LDH activity as an index of growth. Test compounds present at 2uM.
The subject of assay [2] is Plasmodium falciparum. The assay can be described thus: GSK_TCMDC: Inhibition of Plasmodium falciparum Dd2 in whole red blood cells, using parasite LDH activity as an index of growth. Test compounds present at 2uM.
Assay [3] has as its system HepG2. The assay can be described thus: GSK_TCMDC: Percent inhibition of human HepG2 cell line. Test compounds present at 10uM.

As for `COc1ccc(Nc2ncc3c(-c4cccc(NC(=O)Cc5ccc(O)cc5)c4)c[nH]c3n2)cc1OC`, the results for the Inhibition in assay [1], in assay [2] and in assay [3] were 100%, 99% and 48%, respectively.

As for `O=C(c1cc(C(=O)Nc2ccccc2)c(=O)n(-c2ccccc2)c1)c1cc(Cl)ccc1O`, the Inhibition in assay [1] is listed as 100%; in assay [2], 95%; in assay [3], 9%.

As for `Oc1ccccc1-c1nc2cccnc2n1CCc1cccc(C(F)(F)F)c1`, the figures for the Inhibition in assay [1], in assay [2] and in assay [3] were 93%, 36% and 4%, respectively.

With `CN(C)CCOc1cc(NC(=O)/C=C/c2cccc3ccccc23)ccc1I`, the Inhibition in assay [1] came to 98%; in assay [2], 7%; in assay [3], 55%.

In the case of `Nc1nc(N)c2c(n1)CCC(c1ccccc1)C2` (centres undefined), the results for the Inhibition in assay [1], in assay [2] and in assay [3] were 93%, 0% and 55%, respectively.

As to `O=C(/C=C/c1ccccc1Cl)Nc1ccc(Br)c(OCCN2CCC(O)(c3ccccc3)CC2)c1.O=C(O)C(=O)O`, the results for the Inhibition in assay [1], in assay [2] and in assay [3] were 100%, 85% and 39%, respectively.

Turning to `CC[C@H](C)CNC(=O)c1cncc(-c2ccc(CNCCCc3ccccc3)cc2)c1.O=C(O)C(F)(F)F`, the Inhibition in assay [1] was found to be 100%; in assay [2], 99%; in assay [3] it was 19%.

Consider `Cl.c1ccc2c(Nc3ccc(Oc4ccc(Nc5c6ccccc6nc6ccccc56)cc4)cc3)c3ccccc3nc2c1`, for which the Inhibition in assay [1] was determined as 100%; in assay [2], 99%; in assay [3], 21%.

Regarding `CN(C)Cc1ccc2nc(-c3cccc(Cc4cc(Cl)ccc4OCc4ccc(Cl)cc4F)n3)[nH]c2c1.Cl`, the results for the Inhibition in assay [1], in assay [2] and in assay [3] were 93%, 26% and 43%, respectively.

As for `Cc1cccc2nc(-c3ccc(-c4ccc(CNCCc5ccncc5)cc4)cc3)[nH]c12.O=C(O)C(F)(F)F`, the Inhibition in assay [1] worked out at 100%; in assay [2], 98%; in assay [3], 34%.

On to `Nc1ncc(-c2cccc(OCc3ccccc3)c2)cc1-c1nnc2ccc(Cl)nn12`, for which the Inhibition is given as 94% in assay [1], 7% in assay [2] and 0% in assay [3].

Turning to `CCCN1CCC2(CC1)NC(C(=O)NCCC(C)C)Cc1c2[nH]c2cc(Cl)ccc12` (centres undefined), the Inhibition in assay [1] turned out to be 86%; in assay [2], 0%; in assay [3], 13%.

Turning to `CCOc1ccc(N(CC)S(=O)(=O)c2cc(Br)cc3c2N(C(=O)C2CC2)CC3)cc1`, the Inhibition in assay [1] stood at 99%; in assay [2], 97%; in assay [3], 0%.

On to `O=C(Nc1cccnc1)c1cc(-c2cc(Cl)ccc2O)n[nH]1`, for which the Inhibition in assay [1] is listed as 98%; in assay [2], 85%; in assay [3], 7%.

Regarding `CC(C)(C)c1ccc(CN2CCC(NC(=O)c3ccc(-c4cccc(C(F)(F)F)c4)s3)CC2)cc1.O=C(O)C(F)(F)F`, the Inhibition in assay [1] stood at 100%; in assay [2] it was 96%; in assay [3], 97%.

In the case of `Oc1ccc(C=NNC(S)=Nc2cccc3ccccc23)c(O)c1`, the Inhibition worked out at 89% in assay [1], 72% in assay [2] and 8% in assay [3].

On to `NS(=O)(=O)c1cccc(Nc2nccc(-c3c(-c4cccc(NC(=O)c5c(F)cccc5F)c4)nn4ccccc34)n2)c1`, for which the Inhibition in assay [1] worked out at 98%; in assay [2], 97%; in assay [3], 81%.

Regarding `COc1ccc(Nc2nc(N)c3cc(OC)c(OC)cc3n2)cc1OC.Cl`, the Inhibition in assay [1] was determined as 99%; in assay [2] it was 5%; in assay [3], 0%.

With `CCCCCCN1CCC(NCc2cccc3ccccc23)CC1.O=C(O)C(F)(F)F`, the Inhibition in assay [1] is recorded as 95%; in assay [2], 12%; in assay [3], 21%.

For the molecule `Cl.Clc1ccc2c(NCCCCCCCCNc3ccnc4cc(Cl)ccc34)ccnc2c1`, the Inhibition came to 99% in assay [1], 96% in assay [2] and 2% in assay [3].

Consider `Cc1cccc2nc(-c3ccc(-c4ccc(C(=O)NCCc5cn(C)cn5)cc4)s3)[nH]c12`, for which the Inhibition in assay [1] stood at 88%; in assay [2], 8%; in assay [3], 0%.

For `O=C(O)C(F)(F)F.c1cncc(CCNCc2cccc(-c3csc(-c4nc5ccccc5[nH]4)c3)c2)c1`, the Inhibition amounted to 100% in assay [1], 98% in assay [2] and 26% in assay [3].

Take `O=C(/C=C/c1ccc(Cl)c(Cl)c1)NCCCCCN1CCC(c2c[nH]c3c(-c4ccccc4)cccc23)CC1`: the values for the Inhibition in assay [1], in assay [2] and in assay [3] were 99%, 40% and 74%, respectively.

As for `COc1ccc(-c2nc3cc4ccccc4nc3[nH]2)c(OCC(O)CNC(C)C)c1.Cl` (centres undefined), the results for the Inhibition in assay [1], in assay [2] and in assay [3] were 98%, 96% and 19%, respectively.

Take `COc1ccc(-c2ccc(NC(=O)c3ccc(C#N)cc3)cc2)cc1CN1CCC(O)CC1.O=C(O)C(F)(F)F`: the Inhibition was determined as 94% in assay [1], 28% in assay [2] and 24% in assay [3].

As for `CC1CCC(NC(=O)c2nn(-c3ccc(Cl)cc3)c(=O)c3ccccc23)CC1` (centres undefined), the Inhibition in assay [1] is given as 91%; in assay [2], 67%; in assay [3] it was 3%.

In the case of `Cc1cc(-c2nc3ccc(CN4CCN(C)CC4)cc3[nH]2)nn1Cc1cc(Cl)ccc1OCc1ccccc1.Cl`, the values for the Inhibition in assay [1], in assay [2] and in assay [3] were 100%, 52% and 3%, respectively.

As to `CN1CCC(Oc2ccc(CN3CC[C@H](NC(=O)c4ccc(Cl)c(F)c4)C3)c3ccccc23)C1.O=C(O)C(F)(F)F` (some centres undefined), the Inhibition was found to be 100% in assay [1], 65% in assay [2] and 51% in assay [3].

These data come from ChEMBL document CHEMBL1157539, “Thousands of chemical starting points for antimalarial lead identification” (Nature, 2010).
